# ± gives the standard deviation.
# Tested on: MILI (PIWIL2) piRISC loaded with piRNA #1 (26 nt)
# Test: pre-steady-state target cleavage rate (min^-1); guide: piRNA #1 5'p-UGAGGUAGUAGGUUGUAUAGUAUCCA; MIWI and MILI are mouse PIWI proteins and EfPiwi is from a freshwater sponge; tags in brackets are library labels; higher = faster piRNA-guided slicing of the target
# Conditions: auxiliary factor: 500 nM mouse GTSF1
# Outline: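 Cleave-'n-Seq used a transcribed, DNA-blocked target RNA library at 0.1 nM and active affinity-purified piRISC with one synthetic guide at 1 nM, with or without 500 nM GTSF1 partner protein, in HEPES–potassium acetate buffer at 33 °C for 0–8 or 0–960 min. Uncleaved targets were sequenced and normalised to depth and to weakly complementary targets, and three trials were pooled with k3 capped at 0.0001 min^-1. The pre-steady-state cleavage rate was estimated by a burst-and-steady-state fit.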
row,Sequence,pre-steady-state target cleavage rate
1,GGAGACCUUACUAUAGUACCUACUACCUCA,0.119 ± 0.0098
2,GGAGACCAUACUAUUCAACCAACUACCUCA,0.00316 ± 0.0029
3,GGAGACCUAUCUAUACAACCUACUAGCUGA,0.00493 ± 0.0036
4,GGAGACCUAUCUAACAACCUACUACCUCA,0.0222 ± 0.0049
5,GGAGACCUAUGAAAACAACCUACUAGCUCA,0.00432 ± 0.0025
6,GGAGACCUAUCUUUACAAGCUACUACCUCA,0.122 ± 0.01
7,GGAGACCUAUGAUAACAAGCUACAACCUCA,0.0095 ± 0.0029
8,GGAGACGAUUCUAUACAACCUACUACGUCA,0.0993 ± 0.0097
9,GGAGACCUAUGAUAUGUUCCUACUAGGUCA,< 0.0001
10,GGAGACCUUACUAUACAACCAACUUCCUCA,0.00396 ± 0.0024
11,GGAGACCUAUGAUUACAACCUACUACCGCA,0.00418 ± 0.004
12,GGAGACCUAUGUAUACUACCUUCUACCUCA,0.00348 ± 0.0016
13,GGAGAGGAUUCUAUUCAACCUACUACCUCA,0.174 ± 0.013
14,GGAGACCUAUGUAUACAACCUACUUACCUCA,0.0503 ± 0.0043
15,GGAGACCUAUGUAUACAACCUACAUACCUCA,0.043 ± 0.0061
16,GGAGACCUAUGUAUACAUCCUACUUCCUCA,0.0795 ± 0.013

# Reference: the supplement of paper PMC10338343
